Assay outcomes: PubChem, Broad Institute
Wnt act = Wnt/beta-catenin pathway activators, primary screen, cell-based, plate reader, single point. Wnt/beta-catenin reporter cell assay, activator. activation, % at 9.35 µM. hit rate 1.2% among 300,000. AID 743398, 2014; in the data active means activation above about 30%, passing the limit was not always enough; inconclusive means no clear call, values can overlap the other calls;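 further: 0% = neutral control wells and 100% = positive control wells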
Env fusion inh = inhibitors of HIV-1 Env-driven cell-cell fusion, primary screen, HeLa-JRFL effector, CEM21 target cells, luciferase. hit rate 1.1% among 360,000. AID 651610, 2012. inhibition, % at 12.3 µM;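 active means mean replicate inhibition score of at least 50 and every replicate individually at or above 50; inconclusive means only one of the two criteria met; inactive means mean below 50 and not all replicates reaching 50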;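 further: 0% = plate neutral controls and 100% = maraviroc near 300 nM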
GSIS activator = GLuc luminescence reporter in INS-1E cells, primary screen for activators of glucose-dependent secretion of insulin; INS-1E GLuc reporter insulin secretion, 2-3 h; activation, % at 16.6 µM; hit rate 0.61% among 370,000; AID 743287, 2014;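 active means lowest replicate activation of at least 40%, so every replicate reaches that level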;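 further: 0% = median of neutral control wells and 100% = median of IBMX positive control wells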
MITF act = activators of MITF-driven TRPM1 promoter reporter, primary screen, cell-based, SK-MEL-5, luciferase, single point; hit rate 0.75% among 300,000; AID 588334, 2011; SK-MEL-5 TRPM1-promoter luciferase, 24 h; % of positive control, neutral wells = 0; activation, % at 12.5 µM;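 active means mean activation of at least 80% with every replicate also reaching 80%; inconclusive means mean reaches 80% but some replicate falls short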;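 further: 0% = neutral control wells and 100% = parthenolide positive control wells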
F508del corr = F508del CFTR correction, initial screen, CFBE line, single point; CFBE cells, YFP halide quenching; stimulated with forskolin plus potentiator P3; % fluorescence drop versus neutral controls; activity (quench increase), % at 7.58 µM; hit rate 0.36% among 350,000; AID 720511, 2013;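 active means mean added fluorescence quench of at least 8% versus neutral control, with both replicates also reaching 8%; inconclusive means only one of the mean or replicate conditions met; inactive means mean below 8% and not both replicates reaching 8%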;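 further: cells transiently co-express mutant CFTR-F508del with the halide-sensitive YFP; corrector assay measuring rescue of mutant channel to the surface after 24 h compound exposure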
* = called active by the depositor; u = inconclusive; x = no result shown; [ ] = remark or other dose. An excerpt weighted towards active compounds, which were near 2.7% of everything screened.

SMILES	Wnt act	Env fusion inh	GSIS activator	MITF act	F508del corr
Cc1ccn2cc(-c3ccc(NC(=O)c4ccco4)cc3)nc2c1	46*	-113	-5	67	x
Cc1ccc(-c2nn(-c3ccccc3)cc2C(N)=O)o1	0	-4	-22	3	3
CN(C)C(=O)c1cccc(-c2ccc3c(c2)[C@@H]2[C@@H](CCN2C(=O)C2CCC2)[C@@H](CO)N3)c1	x	x	13	x	1
O=C(CCNC(=O)c1ccc(Br)cc1)NNC(=O)COc1ccccc1F	1	73*	-7	10	1
c1c2c(cc3sc(N4CCCCC4)nc13)OCO2	54*	-280	-11	-4	x
CCSc1nnc(NC(=O)c2cc3c(s2)CCCC3)s1	x	-78	x	105*	x
C[C@H](CO)N1C[C@H](C)[C@H](CN(C)C(=O)NC2CCCCC2)OCCCC[C@H](C)Oc2ccc(NC(=O)NC3CCCCC3)cc2C1=O	x	-7[16.7 µM]	-29	x	0
COC(=O)c1ccc2c(=O)[nH]c(CSc3nc(C)cs3)nc2c1	35*	-15	-20	31	0
Cc1cc(C(=O)CSc2nc(N)cc(=O)[nH]2)c(C)n1CCc1ccc(F)cc1	x	x	x	-12	x
COc1ccccc1NC(=O)N(C)C[C@@H]1Oc2cc(Br)ccc2S(=O)(=O)N([C@H](C)CO)C[C@H]1C	x	0[16.7 µM]	-10	x	1
CCCCOc1ccc(C(=O)N=c2sccn2C)cc1OC	37*	-65	-10	u	-7
CCN(CC)c1ccc(C=NNc2ccc([N+](=O)[O-])cn2)cc1	48*	-179	3	44	3
CCNc1nc(NCC)nc(Nn2cnnc2)n1	-1	x	56*	-10	-2
O=C(N=Nc1c(O)n(Cc2ccccc2)c2ccccc12)c1ccc(O)cc1	x	-49	15	150*	x
COc1ccc(C2CC(=O)N(CC(=O)NCC3CCCO3)c3ccccc3S2)cc1OC (stereo not given)	-8	9	16	1	2
COc1ccc(CNC(=O)CCn2c(=O)[nH]c3ccccc3c2=O)cc1	-2	-41	6	-8	1
CCCS(=O)(=O)N1CCCC(c2nc(-c3cccc(OC)c3)no2)C1 (stereo not given)	x	x	1	10	x
CCOc1ncccc1C(=O)NC(C)CCc1ccccc1 (stereo not given)	-2	-20	51*	x	3
COc1ccc(C(C#N)=Cc2ccc(N(C)CCC#N)cc2)cc1	31*	-144	7	x	0
CO[C@H]1CN(C)C(=O)c2cc(NC(=O)c3cc(C)on3)ccc2OC[C@H](C)NC[C@H]1C	x	-11[16.7 µM]	11	x	-1
COCC(=O)N1CC(=O)N2[C@H](C1)[C@@H](c1ccc(-c3ccccc3C)cc1)[C@@H]2CO	x	x	12	x	2
Cn1c(CCNC(=O)c2ccccc2)nc2cc(NC(=O)c3ccco3)ccc21	13	-45	x	x	x
COc1ccc2sc3cccc(NCCN(C)C)c3c(=O)c2c1	-1	13	2	x	12*
O=C(NC1CCCC1)[C@H]1[C@H](CO)[C@H]2Cn3c(cccc3=O)[C@H]2N1CC1CCOCC1	x	x	1	x	-1
CO[C@@H]1CN(C)C(=O)c2cc(NC(C)=O)ccc2OC[C@H](C)N(CC2CC2)C[C@H]1C	x	x	6	x	2
SMILES	Wnt act	Env fusion inh	GSIS activator	MITF act	F508del corr
CC1CCC(C(C)C)C(OC(=O)Cn2c(-c3ccc(F)cc3)[n+](C)c3ccccc32)C1 (stereo not given)	-5	65*	62	-80	8
COc1cccc(S(=O)(=O)N2CC[C@@H]3[C@H]2c2cc(Br)ccc2N[C@@H]3CO)c1	x	x	-1	x	-3
CC(=O)c1sc(N/N=C\c2ccc(N(C)C)cc2)nc1C	25	-457	0	x	2
COc1ccc(C(=O)NCC(=O)N=Nc2c(O)n(Cc3ccccc3)c3ccccc23)cc1OC	2	-4	4	-7	4
COc1ccc(N(C(=O)CCl)C(C(=O)NCCc2ccccc2)c2cccs2)cc1Cl (stereo not given)	1	42	25	-85	x
CCn1ccc(C(=O)Nc2ccc(Cl)cn2)n1	32*	x	17	x	1
CC1CC(=O)NN=C1c1ccc(NCCO)c([N+](=O)[O-])c1 (stereo not given)	x	62*	27	-13	x
Cc1ccc(NC2=CC(=O)C(=O)c3ccccc32)c(C)c1	5	58*	-43	x	-1
Nc1nc(N)nc(-c2cccc([N+](=O)[O-])c2)n1	-1	-16	60*	x	-3
CC(C)c1ccc(OCc2ccc(C(=O)O)o2)cc1	12	-27	12	-18	1
Cn1c(N)c(C(=O)CSc2nc3ccccc3n2-c2ccccc2)c(=O)n(C)c1=O	x	x	63*	7	x
COc1ccc(C(C#N)=Cc2cc(OC)c(OC)c(OC)c2)cc1	-8	-34	-1	x	-3
C/C(CC(=O)Nc1ccc2c(c1)OCCO2)=N\NC(=O)c1ccccc1F	0	-8	1	6	0
CCn1c2ccccc2c2cc(NC(=O)CSc3nnc(-c4cccc(OC)c4)n3N)ccc21	x	135*	x	x	x
C[C@H](CO)N1C[C@H](C)[C@H](CN(C)C(=O)c2cccc(F)c2)Oc2cc(-c3ccncc3)ccc2S1(=O)=O	x	-24[16.7 µM]	25	x	x
O=C(N[C@H]1C=C[C@@H](CC(=O)N2CCc3ccccc3C2)O[C@H]1CO)C1CCC1	x	-2[16.7 µM]	4	x	1
Cc1ccc(S(=O)(=O)N[C@@H]2CC[C@@H](CC(=O)NCc3ccccc3F)O[C@@H]2CO)cc1	x	8[16.7 µM]	1	x	1
CN(CCOc1ccc(Cl)cc1)C(=O)c1ccc(S(=O)(=O)N2CCOCC2)cc1	-3	8	-9	18	2
CC(C)CC#Cc1ccc([C@@H]2[C@@H](CO)N3C(=O)CN(C(=O)Nc4cc(F)ccc4F)C[C@@H]23)cc1	x	x	-20	x	-1
COc1cc(NC2c3ccccc3C(=O)N2Cc2ccccc2)cc(OC)c1OC (stereo not given)	4	73*	27	3	2
COc1ccc(C(=O)Nc2ccc3c(c2)OC[C@H](C)NC[C@H](C)[C@@H](OC)CN(C)C3=O)cc1	x	x	7	x	2
Cc1cc(C)nc(NC(=O)c2ccc(Cl)cc2Cl)n1	1	4	68*	-17	1
